MITF primary – inhibitors of human MITF | AID 1259374 | O75030 | 0.91% of 650,000 active | inhibition, % at 2.6 µM | AlphaScreen MITF homodimerization, bead proximity signal; in the data active means inhibition above about 50%;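 further: 0% = vehicle wells with protein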
TEAD-YAP inh – TEAD-YAP interaction inhibition; AID 1259422; HEK-TIYL cells, TEAD-Gal4/YAP UAS-luciferase luminescence; 1.4% of 640,000 active; inhibition, % at 9.12 µM; in the data active means inhibition above about 32%;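 further: 0% = median of test compound wells and 100% = reference inhibitor wells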
GPR151 ag – activates the human receptor GPR151; PathHunter beta-arrestin GPR151 cells, luminescence; activation, % at 11.2 µM; 1% of 650,000 active; AID 1508602; in the data active means activation above about 4.9%;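 further: 0% = median of compound wells and 100% = cells with positive control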
Target sequence (Q8TDV0 whole entry, looked up): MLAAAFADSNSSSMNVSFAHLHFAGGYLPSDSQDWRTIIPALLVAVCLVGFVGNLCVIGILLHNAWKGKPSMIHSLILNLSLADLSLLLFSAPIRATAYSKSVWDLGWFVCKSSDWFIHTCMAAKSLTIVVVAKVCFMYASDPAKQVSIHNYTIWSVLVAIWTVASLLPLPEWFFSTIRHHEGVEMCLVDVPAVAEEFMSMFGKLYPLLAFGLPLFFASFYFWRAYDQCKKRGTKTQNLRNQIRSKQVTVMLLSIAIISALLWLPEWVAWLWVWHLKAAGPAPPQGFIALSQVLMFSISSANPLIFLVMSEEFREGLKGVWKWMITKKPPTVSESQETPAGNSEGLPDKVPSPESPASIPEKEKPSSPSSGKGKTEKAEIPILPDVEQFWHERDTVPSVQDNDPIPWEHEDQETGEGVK
FBW7 activator – human FBW7 E3 ligase activation, primary screen | Q969H0 | AlphaScreen FBW7–phospho-cyclin E peptide binding, activator screen | normalized activity (activation), % at 26.1 µM | 0.13% of 650,000 active; in the data active means normalized activity above about 1.9%;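 further: purified mutant Fbw7 with reduced substrate affinity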
MITF confirm – human MITF inhibition, confirmation; inhibition, % at 2.6 µM; AlphaScreen MITF homodimerization, biotin/His-MITF beads; shares compounds with MITF primary; 16% of 4,700 active;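 active means inhibition above a cutoff derived from the DMSO control wells, cut at about 28% in these data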;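 further: 0% = MITF dimer wells with DMSO only; inhibitors lower the bead chemiluminescence by keeping MITF from dimerizing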
AlphaScreen DR – AlphaScreen optical interference, dose response counter-screen. shares compounds with MITF primary. 6% of 480 active. IC50, µM. AlphaScreen optical interference counterscreen, cell-free; call rule not given here
AlphaScreen intf2 – AlphaScreen optical interference, counter-screen. shares compounds with MITF primary. LysRS AlphaScreen counterscreen, signal interference, triplicate. inhibition, % at 2.6 µM. 7.6% of 4,700 active. AID 1259376;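 active means inhibition above a cutoff derived from the DMSO control wells, cut at about 30% in these data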
* = called active by the depositor; / = no result shown. Sampled rows, rich in hits. Any-hit rate of the full collection: about 3.4%.

SMILES | MITF primary | TEAD-YAP inh | GPR151 ag | FBW7 activator | MITF confirm | AlphaScreen intf2 | others
CSc1ccc(CN2CCN(Cc3ccncc3)CC2)cc1 | 60.5* | 6.0 | 0.3 | 0.0 | 3.5 | -2.2
Cc1ccc([N+](=O)[O-])c(OCCN2CCN(Cc3ccccc3)CC2)c1 | 63.0* | 8.3 | -0.1 | -0.1 | 12.6 | 8.3
COc1cc(/C=C2\NC(=S)NC2=O)ccc1O | 25.6 | 31.2 | -0.7 | 0.3 | / | /
Cc1ccc2c(c1)-c1c(sn(-c3ccc(C(F)(F)F)cc3)c1=S)C(C)(C)N2 | 17.3 | 7.0 | -1.9 | 0.0 | / | /
c1ccc(-c2nnc(-c3ccccc3)o2)cc1 | 2.1 | -34.4 | -7.4 | -0.1 | / | /
CCCCOc1ccc(C(=O)N/C(=C/c2ccc([N+](=O)[O-])cc2)C(=O)NCCCO)cc1 | -8.8 | 17.1 | 2.0 | -0.1 | / | /
C=CCc1cc(OC)ccc1OCCCN1CCN(C)CC1 | 81.9* | 4.1 | -0.3 | 0.2 | -0.2 | -2.5
Cc1nn(C(=O)c2nn(C)cc2I)c(C)c1Cl | 54.4* | 0.1 | 1.8 | 1.5 | 2.0 | -0.9
O=C1CCC(CCNCc2ccc(F)cc2)N1CC1(c2ccccc2)CCOCC1 (stereo not given) | 50.7* | -0.2 | -1.0 | -0.1 | -2.8 | 1.8
COc1ccc2oc(=O)c(-c3nnc(-c4ccc(Cl)cc4)o3)cc2c1 | 83.9* | 4.4 | -0.8 | 0.4 | 2.9 | 7.4
Cc1cn2c3c(=O)n(C)c(=O)n(C)c3nc2n1CCc1ccccc1 | 55.3* | 10.0 | -0.6 | 0.1 | -4.5 | 15.6
O=C1OC2(CCCCC2)OC(=O)C1=Cc1ccc([N+](=O)[O-])o1 | 66.4* | 6.4 | -1.0 | -1.5 | / | /
COc1cc(-c2cnc3c(Nc4ccc(C(N)=O)cc4)nccn23)cc(OC)c1OC | 22.2 | -1.8 | -1.0 | 1.1 | / | /
CCN(c1ccccc1)S(=O)(=O)c1ccc(NC(=O)Nc2ccccc2)cc1 | 2.7 | 17.8 | -0.3 | 0.2 | / | /
c1ccc(CN2CCN(Cc3cccc4ccccc34)CC2)nc1 | 64.2* | 6.7 | 4.7 | 0.0 | 3.7 | 7.4
CNCCCOc1ccc(C(C)(C)c2ccccc2)cc1 | 47.4 | -4.5 | 0.2 | -0.1 | / | /
Cc1ccc(S(=O)(=O)Nc2ccc(Br)cc2)cc1S(=O)(=O)Nc1ccc(Br)cc1 | 52.7* | 5.1 | -0.4 | 0.2 | 15.7 | 10.5
O=C(CN(c1ccccc1)S(=O)(=O)c1ccccc1)N1CCN(c2ccccc2)CC1 | 10.2 | 2.5 | 0.8 | 0.1 | / | /
CCOc1ccc2nc(NCCCO)[nH]c2c1 | 0.5 | -8.7 | 0.1 | -0.1 | / | /
C=CCCC(=O)NCc1cc(NS(=O)(=O)c2ccccc2Cl)cc(C(=O)OC)c1 | 1.4 | 2.7 | -0.1 | 0.8 | / | /
CC1CC(C)(C)Cc2c1sc(NC(=O)c1ccco1)c2C#N (stereo not given) | 84.3* | -38.1 | 1.1 | 0.1 | -2.4 | -7.7
Cc1ccc(C2C(C#N)=C(N)Oc3n[nH]c(-c4ccc(F)cc4)c32)o1 (stereo not given) | 0.8 | 1.4 | 1.4 | -0.1 | / | /
COc1cc(/C=C2\SC(=S)N(Cc3cccnc3)C2=O)cc(Br)c1O | -0.1 | -7.8 | -2.2 | 0.5 | / | /
Cc1ccccc1OCCOCCN1CCN(C)CC1 | 73.2* | -3.2 | -1.3 | -0.1 | 14.7 | 17.7
O=C(c1cccc(Cl)c1)N1CCN(Cc2ccccc2F)CC1 | 59.2* | 5.7 | 2.0 | 0.1 | 6.7 | 7.4
SMILES | MITF primary | TEAD-YAP inh | GPR151 ag | FBW7 activator | MITF confirm | AlphaScreen intf2 | others
C/C(=N\NC(=S)NCCc1ccccc1)c1ccccn1 | 25.8 | 88.1* | 0.9 | -0.9 | / | /
CC(Oc1ccc([N+](=O)[O-])cc1)C(=O)N1CCCC1 (stereo not given) | 4.2 | -0.9 | -0.1 | 0.0 | / | /
CCOC(=O)c1ccoc1CN1CCN(c2cccc(C)c2C)CC1 | 5.7 | 1.6 | 0.0 | 0.3 | / | /
COc1ccc(NCc2ccc(O)c3ncccc23)c(OC)c1 | 75.0* | 7.6 | -0.8 | -0.6 | 46.2* | 88.7*
O=C(CN1CCN(c2ccccn2)CC1)N(Cc1ccccc1)Cc1ccccc1 | 90.8* | -0.7 | 0.6 | -0.3 | 10.1 | 13.2
COc1cc(S(=O)(=O)N2CC(C)OC(C)C2)ccc1Br (stereo not given) | 2.6 | -4.5 | -0.8 | -0.1 | / | /
C1=CC2CC1CC2CN1CCN(C2CCCCCC2)CC1 (stereo not given) | 55.2* | 14.3 | -0.4 | -0.1 | -3.2 | -5.7
NC(=O)c1c(Cl)nsc1Cl | 8.4 | 65.3* | -2.1 | 0.5 | / | /
Cc1ccc(C2CC(c3cccs3)=NN2C(=O)CSc2nnc(CNC(=O)COc3ccccc3)n2-c2cccc(C)c2C)cc1 (stereo not given) | -9.8 | -1.1 | -0.5 | -0.1 | / | /
O=C(c1cc(=O)c2ccccc2o1)N1CCCC1 | 0.9 | 16.3 | 1.0 | 0.4 | / | /
COc1cccc(CN2CCC(C(=O)NC3CCCCCC3)CC2)c1 | 65.1* | 5.0 | -0.1 | 0.1 | 15.3 | 17.9
COc1ccc(OC)c(CN2CCN(CC3CC4C=CC3C4)CC2)c1 (stereo not given) | 34.6 | -6.0 | 0.2 | -0.1 | / | /
Cc1ccc(CNC(=O)CN2CCN(C)CC2)cc1 | 84.1* | 3.5 | 0.2 | -0.1 | 7.5 | 9.0
CCN(CC)CCNC(=O)CCn1nc(-c2ccc(C)cc2)ccc1=O | 9.2 | 9.2 | 0.3 | 0.0 | / | /
Cc1ccc(-n2nc3c(c2NC(=O)C2CCCC2)CSC3)c(C)c1 | 16.5 | 4.1 | 0.5 | 1.9* | / | /
Fc1cccc(CN2CCN(Cc3cccc4ccccc34)CC2)c1 | 86.2* | -2.6 | -0.1 | 0.0 | 4.9 | 19.0
COc1cccc(Nc2nc(Cc3ccccc3)nc3sc4c(c23)CCCC4)c1 | 10.6 | 6.0 | 0.0 | -0.1 | / | /
c1cc(-c2ccc3nc(-c4ccncc4)[nH]c3c2)ccn1 | -5.5 | -43.3 | 0.4 | -0.4 | / | /
CC[C@H](C)[C@@H]1NC(=O)[C@H]2CN(C(=O)NC3CCCCC3)CCN2C1=O | 73.5* | -0.4 | 2.2 | -0.5 | 69.9* | -10.8 | AlphaScreen DR=>6.48
O=C(CNCCN1CCOCC1)Nc1ccc(N2CCCCC2)cc1 | 93.0* | 1.4 | 0.4 | 0.2 | -15.7 | -5.0
O=C(c1ccccc1F)N1CCN(Cc2ccccc2[N+](=O)[O-])CC1 | 62.0* | -2.6 | 0.1 | -0.2 | 7.0 | 17.2
COc1ccc(N2CCN(C(=O)c3ccc([N+](=O)[O-])cc3)CC2)cc1 | -2.3 | -4.3 | -0.4 | 0.0 | / | /
O=C1C(=O)N(CCBr)C(c2ccccc2)/C1=C(\O)c1ccccc1 (stereo not given) | 59.1* | -11.7 | 0.0 | 0.2 | -2.2 | -0.7
COc1cc(OC)c(OC)cc1CN1CCN(Cc2cc(OC)c(OC)cc2[N+](=O)[O-])CC1 | 62.4* | 1.7 | -0.3 | -0.2 | 4.9 | 14.8
Cc1cc(C)nc(SCc2ccccc2F)n1 | 2.7 | 2.1 | 0.3 | 1.2 | / | /
